For 40 molecules, growth results are on record in PubChem BioAssay (NCI).

Compounds without any hit were thinned out: in the full panel of roughly 83,000, 20% have a hit.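 Single-dose data. Exposure time 48 hours. Values below 10 considered active.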 A number with no mark means an inactive call. The source made the active and inactive calls.

This test relates to HCC-2998 colon. Briefly: NCI-60 one-dose screen, 48 h (100 = growth as untreated, 0 = no growth, -100 = all killed). As to conditions: 10 µM unless noted.
On to `O=C(Cn1c(-c2ccc([N+](=O)[O-])cc2)nc2ccccc21)NNC(=O)c1cccnc1`, for which the growth is 98.5%.
For `O=C(Cn1cc(CN2C(=O)c3ccccc3S2(=O)=O)nn1)Nc1nc2ccccc2s1` the value was 113%.
To `CCN1CC(=O)N(/N=C2\C(=O)Nc3ccccc32)C1=S` belongs 99.4%; to `O=C1NCCC12CCN(c1c(Cl)cncc1-c1ccc(O)cc1)CC2`, 120%.
For `COP(=O)(OC)C(C)(C)CC(=O)CC(C#N)(C#N)C(C#N)C#N` the value was 92.6%; for `COc1ccc(-c2nc3c(c(-c4ccccc4)nn3-c3ccccc3)c(-c3ccc(N4CCN(C)CC4)cc3)c2C#N)cc1`, 106%; for `C#Cc1cccc(Nc2ncnc3ccc(-c4cncc(NS(C)(=O)=O)c4)cc23)c1`, 45.5%.
Take `Cc1ccc(Sc2nnc(/N=C3\C(=O)Nc4ccccc43)s2)cc1`: the growth was 116%.
With `CN(C)c1ccc(/C=C/C(=O)c2ccc(-n3cc(CN4CCN(c5cc6c(cc5F)c(=O)c(C(=O)O)cn6C5CC5)CC4)nn3)cc2)cc1`, the growth is 79.3%.
For `CCOC(=O)CSc1ncnc2c1c(-c1ccccc1)c(-c1ccccc1)n2-c1ccc(C)cc1` the value was 75.8%; for `O=C(CCCCCCN1CC(=O)N2[C@H](c3cc(Br)cs3)c3[nH]c4ccccc4c3C[C@H]2C1=O)NO`, 75.1%.
To `Cn1c(O)c(C=NCCN=Cc2c(O)n(C)c(=O)n(C)c2=O)c(=O)n(C)c1=O` belongs 92.2%; to `C/C(Nc1ccc(Cl)c(Cl)c1)=C1\CCOC1=O`, 90.3%.
Regarding `C=C1C(=O)O[C@H]2[C@H]1CC/C(COC(=O)CCSCCC(=O)OC/C1=C/CC[C@@]3(C)O[C@H]3[C@H]3OC(=O)C(=C)[C@@H]3CC1)=C\CC[C@@]1(C)O[C@@H]21`, the growth is -1.54% (active).
As to `Cc1ccc(/C=N/Nc2nc(Nc3ccccc3)nc(-n3nc(C)cc3C)n2)cc1`, the growth was 43.1%.
To `O=C(CCc1nnc(Cn2cnc3nc[nH]c3c2=O)o1)c1nc2ncccc2[nH]1` belongs 105%; to `O=C1NC(=O)c2c1c1c3ccccc3ccc1c1[nH]c3ccc(Br)cc3c21`, 49.3%.
To `Nc1nc(=S)c2ncn(C3OC(COP(=O)(O)O)C(O)C3O)c2[nH]1` (stereo not given) belongs 20.8%; to `CC12CCC3c4ccccc4CCC3(CO1)C2` (stereo not given), 94.2%; to `O=Cc1ccc([N+](=O)[O-])s1`, 100%.
`CC(C)c1ccc(COCc2cc(CN3CCCC3)c(O)c3ncccc23)cc1`: the growth was 14.6%.
For `COCCNC(=O)c1ccc(-c2nc3ccc4[nH]ncc4c3c3c2CCCC3)cc1` the value was 47.5%.
As for `C/C(=N/O)c1ccc(F)cc1`, the growth was 130%.
For `COc1ccc2nc(NC(=O)CSc3nnc4n3S(=O)(=O)c3ccccc3N4C)sc2c1`, the growth is 108%.
Consider `CN(Cc1ccc(C(F)(F)F)cc1)CC(O)C(=O)Nc1ccc(Cl)cc1` (stereo not given), for which the growth is -48.2% (active).
To `Cc1ccc2c3c(c(=O)[nH]c2c1)C1(C(C#N)=C(N)O3)c2cc(Br)ccc2-c2ccc(Br)cc21` belongs -4.73% (active); to `CC1(C)CC[C@]2(c3nnc(-c4ccncc4)o3)CC[C@H]3C(=CC[C@H]4[C@@]3(C)CC[C@H]3C(C)(C)C(=O)CC[C@]43C)[C@@H]2C1`, 75.3%; to `C=C(C)[C@@H]1CC[C@]2(C(=O)N3CCN(C)CC3)CC[C@]3(C)[C@H](CC[C@@H]4[C@@]5(C)CC(=C/c6ccncc6)/C(=N/O)C(C)(C)[C@@H]5CC[C@]43C)[C@@H]12`, 82.7%.
For `Oc1ccc(CCn2c(O)c(/C=C3\CN=c4ccccc4=N3)sc2=S)cc1` the value was 87.1%; for `CCNC(=O)c1[nH]cc(-c2ccccc2)c1-c1cc(OC)c2c(c1OC)OCO2`, 104%; for `C[C@]12C=CC(=O)C=C1CCC1C2[C@@H](O)C[C@@]2(C)C1CC[C@]2(O)C(=O)COC(=O)CCC(=O)O` (stereo not given in full), 110%.
For `C=CCc1c(O)c(C(=O)/C=C/c2ccc(Cl)cc2)c(OC)c2ccoc12` the value was 63.3%; for `COc1cc(-n2cc(-c3cc(O)c(C/C=C(\C)CCC=C(C)C)c(O)c3)nn2)cc2c1O[C@]1(C)CC[C@@H](O)C(C)(C)[C@H]1C2`, 10.2%; for `O=C(CSc1nc2ccc([N+](=O)[O-])cc2[nH]1)Nc1cccc(C(F)(F)F)c1`, 30.7%.
`COc1ccc(C(=O)Nc2ncc(Cc3ccc(F)cc3)s2)cc1`: the growth was 8.19% (active).
For `COc1cc(-c2nc3cc(Cl)c(Cl)cc3[nH]2)ccc1OCC(=O)N=Nc1c(O)[nH]c2ccc([N+](=O)[O-])cc12` the value was 71.8%; for `CCOC(=O)c1cc2c(=O)oc3ccccc3c2oc1=O`, 102%; for `c1cc2[nH]ncc2cc1-c1nc2ccc3[nH]ncc3c2c2c1CCCC2`, 13.8%.
To `Cc1cccc2c1NC(=O)C2(c1ccc(O)cc1)c1ccc(O)cc1` belongs 42.9%.
For `CCOC(=O)C(=Cc1cccc(Cl)c1)C(=O)OCC` the value was 77.1%.
